Laboratory results: PubChem BioAssay (NCATS)
Results filed as inconclusive are left out. Values without a mark were called inactive. Activity calls are given as the source filed them. Calls follow the shape of the dose curve; as a rule, active = well fitted cell-killing curve with a large enough effect; inconclusive = small, poorly fitted or top-dose-only effect, or effect the other way; inactive = no such curve, though single readings can be large or run the other way.

Experiments:
[1] = Quantitative High-Throughput drug screen in 47 multiple myeloma cell lines against the NCATS MIPE library collection: MM1R_ATCC cell viability assay (AID 1918981); also: nearly all actives have a fitted effect of over 35% in size
How it was run: (§1)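 qHTS format: cells plated (500/well), pin-dosed with MIPE 4.0 compounds, kept 48 h at 37 °C. Readout was CellTiter-Glo luminescence, median RLU.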

[2] = Quantitative High-Throughput drug screen in 47 multiple myeloma cell lines against the NCATS MIPE library collection: KMS28PE_JCRB cell viability assay (AID 1918983); also: nearly all actives have a fitted effect of over 35% in size
How it was run: as §1

[3] = Quantitative High-Throughput drug screen in 47 multiple myeloma cell lines against the NCATS MIPE library collection: L363_DSMZ cell viability assay (AID 1918984); also: nearly all actives have a fitted effect of over 40% in size
How it was run: as §1

[4] = Quantitative High-Throughput drug screen in 47 multiple myeloma cell lines against the NCATS MIPE library collection: KMS34_JCRB cell viability assay (AID 1918985); also: nearly all actives have a fitted effect of over 40% in size
How it was run: as §1

[5] = Quantitative High-Throughput drug screen in 47 multiple myeloma cell lines against the NCATS MIPE library collection: OCIMY7_PLB cell viability assay (AID 1918987); conditions: OCI-MY7 myeloma viability, CellTiter-Glo ATP, 48 h; viability (% of DMSO): at 45.8 µM (top of the series); also: nearly all actives have a fitted effect of over 65% in size
How it was run: as §1

[6] = Quantitative High-Throughput drug screen in 47 multiple myeloma cell lines against the NCATS MIPE library collection: OPM1_PLB cell viability assay (AID 1918989); also: nearly all actives have a fitted effect of over 40% in size
How it was run: as §1

[7] = Quantitative High-Throughput drug screen in 47 multiple myeloma cell lines against the NCATS MIPE library collection: XG6_PLB cell viability assay (AID 1919865); also: nearly all actives have a fitted effect of over 40% in size
How it was run: as §1

[8] = Quantitative High-Throughput drug screen in 47 multiple myeloma cell lines against the NCATS MIPE library collection: XG1_PLB cell viability assay (AID 1919866); also: nearly all actives have a fitted effect of over 35% in size
How it was run: as §1

[9] = Quantitative High-Throughput drug screen in 47 multiple myeloma cell lines against the NCATS MIPE library collection: VP6_DJ cell viability assay (AID 1919867); also: nearly all actives have a fitted effect of over 40% in size
How it was run: as §1

[10] = Quantitative High-Throughput drug screen in 47 multiple myeloma cell lines against the NCATS MIPE library collection: OPM2_DSMZ cell viability assay (AID 1919872); also: nearly all actives have a fitted effect of over 30% in size
How it was run: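 CellTiter-Glo ATP luminescence gave viability after 48 h compound treatment at 37C of 500 multiple myeloma cells per well. Normalisation used DMSO-only wells as 100% and media-only wells as 0% viability; primary qHTS of approved and investigational drugs.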

[11] = Quantitative High-Throughput drug screen in 47 multiple myeloma cell lines against the NCATS MIPE library collection: KMS11_JCRBsus cell viability assay (AID 1919873); also: nearly all actives have a fitted effect of over 50% in size
How it was run: as §1

[12] = Quantitative High-Throughput drug screen in 47 multiple myeloma cell lines against the NCATS MIPE library collection: OCIMY5_PLB cell viability assay (AID 1918988); also: nearly all actives have a fitted effect of over 65% in size
How it was run: as §1

[13] = Quantitative High-Throughput drug screen in 47 multiple myeloma cell lines against the NCATS MIPE library collection: SKMM1_PLB cell viability assay (AID 1919863); conditions: SKMM1 myeloma viability, CellTiter-Glo ATP, 48 h; viability: active compounds read low; also: nearly all actives have a fitted effect of over 35% in size
How it was run: as §1

[14] = Quantitative High-Throughput drug screen in 47 multiple myeloma cell lines against the NCATS MIPE library collection: U266_ATCC cell viability assay (AID 1919864); also: nearly all actives have a fitted effect of over 35% in size
How it was run: as §1

[15] = Quantitative High-Throughput drug screen in 47 multiple myeloma cell lines against the NCATS MIPE library collection: PE2_PLB cell viability assay (AID 1919869); also: nearly all actives have a fitted effect of over 35% in size
How it was run: as §1

[16] = Quantitative High-Throughput drug screen in 47 multiple myeloma cell lines against the NCATS MIPE library collection: PCM6_Riken cell viability assay (AID 1919870); also: nearly all actives have a fitted effect of over 30% in size
How it was run: as §1

[17] = Quantitative High-Throughput drug screen in 47 multiple myeloma cell lines against the NCATS MIPE library collection: KMS28BM_JCRB cell viability assay (AID 1919874); also: nearly all actives have a fitted effect of over 35% in size
How it was run: as §1

[18] = Quantitative High-Throughput drug screen in 47 multiple myeloma cell lines against the NCATS MIPE library collection: UTMC2_PLB cell viability assay (AID 1919868); conditions: CellTiter-Glo ATP luminescence, 48 h; viability (% of DMSO control): at 45.8 µM (top of the series); also: nearly all actives have a fitted effect of over 55% in size
How it was run: as §1

[19] = Quantitative High-Throughput drug screen in 47 multiple myeloma cell lines against the NCATS MIPE library collection: RPMI8226_ATCC cell viability assay (AID 1919871); also: nearly all actives have a fitted effect of over 30% in size
How it was run: as §1
Potency is read from the fitted curve at half-maximal effect.

SMILES	Potency [1]	Potency [2]	Potency [3]	Potency [4]	Potency [5]	Potency [6]	Potency [7]	Potency [8]	Potency [9]	Potency [10]	Potency [11]	Potency [12]	Potency [13]	Potency [14]	Potency [15]	Potency [16]	Potency [17]	Potency [18]	viability [13] [%]	Potency [19]
O=C(NC1CC1)c1cccc(-c2ccc3c(NC(=O)C4CC4)n[nH]c3c2)c1	1.48 µM (active)	10.5 µM (active)	inactive	20.9 µM (active)	7.43 µM (active)	14.8 µM (active)	1.48 µM (active)	1.05 µM (active)	9.35 µM (active)	14.8 µM (active)	7.43 µM (active)									
COc1ccc(Nc2cc(-c3cnc(N)nc3)nc(N3CCOCC3)n2)cn1	1.66 µM (active)	0.833 µM (active)	0.526 µM (active)	2.96 µM (active)	1.05 µM (active)		3.72 µM (active)	2.35 µM (active)	5.26 µM (active)	7.43 µM (active)	0.469 µM (active)	11.8 µM (active)	0.235 µM (active)	11.8 µM (active)	3.32 µM (active)					
c1cc(N[C@@H]2CCNC2)nc(-c2cnc3ccc(-c4cn[nH]c4)cn23)c1	20.9 µM (active)	16.6 µM (active)	7.43 µM (active)		7.43 µM (active)	16.6 µM (active)	2.64 µM (active)	5.26 µM (active)	14.8 µM (active)			13.2 µM (active)	26.4 µM (active)		2.35 µM (active)	5.9 µM (active)	23.5 µM (active)			
Nc1ccc(C(=O)Nc2cccc(-c3nc(N4CCOCC4)c4oc5ncccc5c4n3)c2)cn1	13.2 µM (active)	26.4 µM (active)	1.18 µM (active)	7.43 µM (active)	3.32 µM (active)		2.96 µM (active)	5.9 µM (active)	4.18 µM (active)	5.26 µM (active)	6.62 µM (active)	5.9 µM (active)	23.5 µM (active)	20.9 µM (active)	2.09 µM (active)	5.9 µM (active)	26.4 µM (active)	3.32 µM (active)		
CCOC(=O)C1=C(C)NC(=S)NC1c1cccc(O)c1 (centres undefined)	0.0296 µM (active)	0.0833 µM (active)		0.0833 µM (active)	0.105 µM (active)		0.0296 µM (active)	0.0662 µM (active)	0.0296 µM (active)	0.105 µM (active)	0.0166 µM (active)	0.0235 µM (active)	0.0526 µM (active)	inactive	0.0148 µM (active)	0.0372 µM (active)		0.0372 µM (active)		
CC(C)Oc1ccc(C(=O)N[C@H](CNC(=O)CN(C)C)Cc2ccc(-c3cn4cccc([C@H](C)O)c4n3)cc2)cc1Cl	0.59 µM (active)	0.59 µM (active)	0.0833 µM (active)		0.332 µM (active)		0.105 µM (active)	0.148 µM (active)	5.26 µM (active)	1.48 µM (active)	0.132 µM (active)	0.418 µM (active)	0.296 µM (active)			23.5 µM (active)				
O=C(O)CCCCC(CCSCc1ccccc1)SCc1ccccc1 (centres undefined)	inactive	inactive	13.2 µM (active)	inactive					16.6 µM (active)	inactive					inactive				120	inactive
C[C@]12CCC(=O)C=C1[C@@H]1CC1[C@H]1[C@H]3[C@@H]4C[C@H]4[C@@]4(CCC(=O)O4)[C@@]3(C)CC[C@H]12 (some centres undefined)	inactive	inactive	inactive			inactive			inactive	inactive				inactive	inactive	inactive	11.8 µM (active)			18.7 µM (active)
O=C(Nc1cc2cc[nH]c2cn1)c1ccccc1	7.43 µM (active)	11.8 µM (active)	6.62 µM (active)			14.8 µM (active)	16.6 µM (active)		18.7 µM (active)		11.8 µM (active)	5.26 µM (active)	11.8 µM (active)	11.8 µM (active)	10.5 µM (active)	8.33 µM (active)	5.26 µM (active)			
CN1CCc2c(c3ccccc3n2Cc2ccc(C(=O)NO)cc2)C1	16.6 µM (active)	18.7 µM (active)		16.6 µM (active)	9.35 µM (active)	16.6 µM (active)	8.33 µM (active)	11.8 µM (active)	9.35 µM (active)		20.9 µM (active)	18.7 µM (active)			23.5 µM (active)	16.6 µM (active)				
O=C(CCCCCCC(=O)Nc1cccnc1)NO	2.64 µM (active)	4.18 µM (active)	5.9 µM (active)	3.72 µM (active)			11.8 µM (active)	3.72 µM (active)	1.48 µM (active)	8.33 µM (active)	5.9 µM (active)	3.32 µM (active)	5.9 µM (active)	4.69 µM (active)	7.43 µM (active)	7.43 µM (active)	4.18 µM (active)	0.935 µM (active)		16.6 µM (active)
